Assay results: the supplement of paper PMC8975748
Where a name gives a salt, the structure may show the parent alone. ± gives the standard deviation of the averaged measurements.

Assays:
[1] = system: Saccharomyces cerevisiae BY4741 SeMeCo community; experiment: mean cell size (pixel area) (pixels); higher = larger cells; settings: 10 µM; 24 h; SM minimal medium
Method in brief: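 Harmony analysis of automated confocal images of paraformaldehyde-fixed yeast gave the mean cell pixel area per well. The yeast was a Saccharomyces cerevisiae BY4741 community carrying four plasmids, each with a fluorescent marker and each complementing one auxotrophy, incubated for 24 h in SM medium containing drug at a final 10 µM in 384-well plates. Results are averaged over 3 replicates. Same SeMeCo high-content imaging drug screen: Selleck FDA-approved drugs at 10 µM, 24 h in SM medium, 384-well plates, 3 replicates.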

[2] = system: Saccharomyces cerevisiae BY4741 SeMeCo community; experiment: z-score of prototroph abundance vs DMSO median; higher = larger share of this subpopulation than in DMSO controls; settings: 10 µM; 24 h; SM minimal medium; subpopulation (auxotrophy): Prototroph
Method in brief: (§1)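 A Saccharomyces cerevisiae BY4741 community carried four plasmids, each restoring one auxotrophy and encoding a distinct fluorescent protein. It was pre-grown overnight to OD600 1.0, diluted to 0.3, and 70 µl was added to 384-well plates acoustically predosed with library drugs (10 µM final), then grown 24 h in minimal SM medium. Cells were paraformaldehyde-fixed and imaged by automated confocal microscopy, with single-auxotroph fluorescent strains setting thresholds and autofluorescence correction. Each subpopulation's abundance was scored as a z-score against the vehicle-well median.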

[3] = system: Saccharomyces cerevisiae BY4741 SeMeCo community; experiment: z-score of subpopulation abundance vs DMSO median, subpopulation auxotrophic for M; higher = larger share of this subpopulation than in DMSO controls; settings: 10 µM; 24 h; SM minimal medium; subpopulation (auxotrophy): M
Method in brief: as §1

[4] = system: Saccharomyces cerevisiae BY4741 SeMeCo community; experiment: z-score of subpopulation abundance vs DMSO median, subpopulation auxotrophic for L; higher = larger share of this subpopulation than in DMSO controls; settings: 10 µM; 24 h; SM minimal medium; subpopulation (auxotrophy): L
Method in brief: as §1

[5] = system: Saccharomyces cerevisiae BY4741 SeMeCo community; experiment: z-score of subpopulation abundance vs DMSO median, subpopulation auxotrophic for U; higher = larger share of this subpopulation than in DMSO controls; settings: 10 µM; 24 h; SM minimal medium; subpopulation (auxotrophy): U
Method in brief: as §1

[6] = system: Saccharomyces cerevisiae BY4741 SeMeCo community; experiment: z-score of subpopulation abundance vs DMSO median, subpopulation auxotrophic for H; higher = larger share of this subpopulation than in DMSO controls; settings: 10 µM; 24 h; SM minimal medium; subpopulation (auxotrophy): H
Method in brief: as §1

[7] = system: Saccharomyces cerevisiae BY4741 SeMeCo community; experiment: z-score of subpopulation abundance vs DMSO median, subpopulation auxotrophic for LU; higher = larger share of this subpopulation than in DMSO controls; settings: 10 µM; 24 h; SM minimal medium; subpopulation (auxotrophy): LU
Method in brief: as §1

[8] = system: Saccharomyces cerevisiae BY4741 SeMeCo community; experiment: z-score of subpopulation abundance vs DMSO median, subpopulation auxotrophic for HM; higher = larger share of this subpopulation than in DMSO controls; settings: 10 µM; 24 h; SM minimal medium; subpopulation (auxotrophy): HM
Method in brief: as §1

[9] = system: Saccharomyces cerevisiae BY4741 SeMeCo community; experiment: z-score of subpopulation abundance vs DMSO median, subpopulation auxotrophic for HU; higher = larger share of this subpopulation than in DMSO controls; settings: 10 µM; 24 h; SM minimal medium; subpopulation (auxotrophy): HU
Method in brief: as §1

[10] = system: Saccharomyces cerevisiae BY4741 SeMeCo community; experiment: z-score of subpopulation abundance vs DMSO median, subpopulation auxotrophic for UM; higher = larger share of this subpopulation than in DMSO controls; settings: 10 µM; 24 h; SM minimal medium; subpopulation (auxotrophy): UM
Method in brief: as §1

[11] = system: Saccharomyces cerevisiae BY4741 SeMeCo community; experiment: z-score of subpopulation abundance vs DMSO median, subpopulation auxotrophic for HL; higher = larger share of this subpopulation than in DMSO controls; settings: 10 µM; 24 h; SM minimal medium; subpopulation (auxotrophy): HL
Method in brief: as §1

[12] = system: Saccharomyces cerevisiae BY4741 SeMeCo community; experiment: z-score of subpopulation abundance vs DMSO median, subpopulation auxotrophic for HLU; higher = larger share of this subpopulation than in DMSO controls; settings: 10 µM; 24 h; SM minimal medium; subpopulation (auxotrophy): HLU
Method in brief: as §1

[13] = system: Saccharomyces cerevisiae BY4741 SeMeCo community; experiment: z-score of subpopulation abundance vs DMSO median, subpopulation auxotrophic for HLM; higher = larger share of this subpopulation than in DMSO controls; settings: 10 µM; 24 h; SM minimal medium; subpopulation (auxotrophy): HLM
Method in brief: as §1

[14] = system: Saccharomyces cerevisiae BY4741 SeMeCo community; experiment: z-score of subpopulation abundance vs DMSO median, subpopulation auxotrophic for HLUM; higher = larger share of this subpopulation than in DMSO controls; settings: 10 µM; 24 h; SM minimal medium; subpopulation (auxotrophy): HLUM
Method in brief: as §1

[15] = system: Saccharomyces cerevisiae BY4741 SeMeCo community; experiment: z-score of subpopulation abundance vs DMSO median, subpopulation auxotrophic for LUM; higher = larger share of this subpopulation than in DMSO controls; settings: 10 µM; 24 h; SM minimal medium; subpopulation (auxotrophy): LUM
Method in brief: as §1

[16] = system: Saccharomyces cerevisiae BY4741 SeMeCo community; experiment: z-score of subpopulation abundance vs DMSO median, subpopulation auxotrophic for LM; higher = larger share of this subpopulation than in DMSO controls; settings: 10 µM; 24 h; SM minimal medium; subpopulation (auxotrophy): LM
Method in brief: as §1

[17] = system: Saccharomyces cerevisiae BY4741 SeMeCo community; experiment: z-score of subpopulation abundance vs DMSO median, subpopulation auxotrophic for HUM; higher = larger share of this subpopulation than in DMSO controls; settings: 10 µM; 24 h; SM minimal medium; subpopulation (auxotrophy): HUM
Method in brief: as §1

| SMILES | mean cell size [1] | z-score of prototroph abundance [2] | z-score of subpopulation abundance [3] | z-score of subpopulation abundance [4] | z-score of subpopulation abundance [5] | z-score of subpopulation abundance [6] | z-score of subpopulation abundance [7] | z-score of subpopulation abundance [8] | z-score of subpopulation abundance [9] | z-score of subpopulation abundance [10] | z-score of subpopulation abundance [11] | z-score of subpopulation abundance [12] | z-score of subpopulation abundance [13] | z-score of subpopulation abundance [14] | z-score of subpopulation abundance [15] | z-score of subpopulation abundance [16] | z-score of subpopulation abundance [17] |
| --- | --- | --- | --- | --- | --- | --- | --- | --- | --- | --- | --- | --- | --- | --- | --- | --- | --- |
| O=c1ccc2ccc(OCCCCN3CCN(c4cccc5sccc45)CC3)cc2[nH]1 [Brexpiprazole] | 12.35 ± 0.092 | -0.62 | 0.05 | 0.33 | 0.84 | 0.96 | 0.27 | 0.35 | 1.54 | 1.41 | -0.02 | -0.45 | -0.13 | -0.98 |  |  |  |
| CCN1CCN(C(=O)N[C@@H](C(=O)N[C@@H]2C(=O)N3C(C(=O)O)=C(CSc4nnnn4C)CS[C@H]23)c2ccc(O)cc2)C(=O)C1=O [Cefoperazone] | 12.5 ± 0.21 |  | 0.6 | 0.4 | -0.72 | 0.43 | -0.39 |  |  | 0.26 | 0.07 | -0.34 | 0.34 | 0.24 | 0.47 |  |  |
| O=C(O[C@@H]1C[C@@H]2C[C@H]3C[C@H](C1)N2CC3=O)c1c[nH]c2ccccc12 [Dolasetron Mesylate] | 12.18 ± 0.11 | -0.86 | 0.81 | -0.52 | 0.89 | -0.55 | 1.19 |  | 0.7 | 1.07 | 0 | 0.01 | 0.35 | -0.07 | 0.21 | 0.31 |  |
| Clc1ccc(COC(Cn2ccnc2)c2ccc(Cl)cc2Cl)c(Cl)c1 (stereo unspecified) [Miconazole Nitrate] | 12.3 ± 0.19 | -8.17 | -6.38 | -2.76 | 3.11 | 29.9 | -0.2 | 0.3 | 15.7 | 1.18 | 9.42 | 11.6 | 19.4 |  | 0.15 | -3.18 |  |
| NC(=O)N/N=C/c1ccc([N+](=O)[O-])o1 [Nitrofural] |  | -0.16 | 1.2 | -0.82 | -0.14 | -0.29 | -0.35 | 0.63 | -0.42 |  | 0 | -1.14 | 3.28 | 0.17 | -0.73 | -1.3 |  |
| CSCC1CN(/N=C/c2ccc([N+](=O)[O-])o2)C(=O)O1 (stereo unspecified) [Nifuratel] | 13.05 ± 0.13 | 1.73 | 3.2 | 3.68 | -7.52 | 5.51 | -5.94 | 1.92 | -5.85 | -7.21 | 4.21 | -1.21 | 2.19 |  | -2.95 | 3.06 |  |
| CCCN1CCCC[C@H]1C(=O)Nc1c(C)cccc1C [Ropivacaine HCl] |  | -0.38 | 0.95 | 0.47 | 0.42 | -0.94 | 0.42 |  | -0.21 | 0.78 | -0.74 | -0.22 | 0.38 | 0.18 | -0.08 | 0.37 |  |
| C[C@H]1COc2c(C3(N)CC3)c(F)cc3c(=O)c(C(=O)O)cn1c23 [Pazufloxacin mesylate] |  | -0.35 | -0.46 | 0.31 | 0.53 | 0.02 | 0.86 | -0.36 | 0.48 | -0.02 |  | 1.38 | -0.08 | 0.08 | -0.3 | -0.18 |  |
| Cc1c[nH]c(=O)[nH]c1=O [Thymine] | 12.4 ± 0.22 | -0.52 | 0.85 | 0.24 | 0.76 | -0.36 | 0.49 | 0.33 | 0.14 | 0.58 | -0.04 | 0.71 | 0.64 |  | 0.24 |  |  |
| NCC[C@H](O)C(=O)N[C@@H]1C[C@H](N)[C@@H](O[C@H]2O[C@H](CN)[C@@H](O)[C@H](O)[C@H]2O)[C@H](O)[C@H]1O[C@H]1O[C@H](CO)[C@@H](O)[C@H](N)[C@H]1O [Amikacin hydrate] |  | 0.26 | -0.02 | 1.02 | -0.78 | -0.04 | -0.95 | -0.36 |  | -0.12 | 0.87 | -0.03 | 0.82 | 0.15 | -0.58 | 0.15 |  |
| CC1=C(C(=O)O)N2C(=O)[C@@H](NC(=O)[C@H](N)c3ccccc3)[C@H]2SC1 [Cephalexin] | 12 ± 0.24 | -0.14 | 1.37 | 0.02 | -1.02 | 0.56 | -0.21 | 1.28 |  | -0.17 |  | -0.6 | -0.53 | -0.42 |  | 0.35 |  |
| O=c1[nH]c(=O)n([C@H]2C[C@H](O)[C@@H](CO)O2)cc1I [Idoxuridine] | 12.4 ± 0.2 | 0.18 | -0.27 | 0.48 | 0.23 | -0.48 | -0.03 | -0.13 | -0.23 | -0.05 | -0.43 | -0.57 | -0.75 | -0.73 | -0.31 |  |  |
| CC(=O)[C@@]1(O)CC[C@H]2[C@@H]3C[C@H](C)C4=CC(=O)CC[C@]4(C)[C@H]3CC[C@@]21C [Medroxyprogesterone] |  | -0.12 | 0.07 | 0.51 | 0.2 | -0.26 | 0.44 | -0.02 | 0.01 | -0.35 | 0.3 | 1.06 | 0.49 |  | 0.93 | 0.45 |  |
| Cc1cc(C)nc(O)n1.O=C(Nc1ccc([N+](=O)[O-])cc1)Nc1ccc([N+](=O)[O-])cc1 [Nicarbazin] | 12.4 ± 0.18 | 0.74 | -0.21 | -0.96 | 0.5 | -0.25 | 0.22 | -0.62 | -0.22 | -0.4 | -1.2 | -0.28 | -0.49 | -0.56 | -0.52 |  |  |
| COC(=O)C1=C(C)NC(C)=C(C(=O)OC2CCCN(Cc3ccccc3)C2)C1c1cccc([N+](=O)[O-])c1 (stereo unspecified) [Benidipine HCl] | 12.4 ± 0.23 | -0.13 | 0.13 | 1.12 |  |  | 0.07 | 0.86 |  | -0.42 | 1.55 | 0.26 |  | -0.21 | 0.29 | 1.8 | 0.12 |
